PAFAH1B3 FP inh – PAFAH1B3 enzyme inhibitors, primary screen, biochemical, fluorescence polarization, human; recombinant PAFAH1B3, FP-rhodamine probe; inhibition, % at 3.39 µM; 340,000 compounds, 0.28% hits;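 active = inhibition above the screen-wide average of all tested compounds plus 3 SD, cut at about 25% in these data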;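 note: 0% = enzyme with DMSO only and 100% = wells lacking PAFAH1B3 protein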
pPAFAH FP inh – pPAFAH enzyme inhibitors, primary screen, biochemical, fluorescence polarization, human. recombinant pPAFAH, FP-rhodamine probe fluorescence polarization. 330,000 compounds, 1.5% hits. inhibition, % at 3.39 µM. AID 463082, 2010;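 active = inhibition above the mean inhibition across the screen plus 3 SD, cut at about 25% in these data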;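 note: inhibitors block binding of the rhodamine activity-based probe so polarization drops; 0% = enzyme with DMSO and 100% = wells lacking pPAFAH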
PAFAH1B2 FP inh – PAFAH1B2 enzyme inhibitors, primary screen, biochemical, fluorescence polarization, human. 340,000 compounds, 1.2% hits. recombinant PAFAH1B2, FP-rhodamine activity probe. AID 492953, 2010. inhibition, % at 3.39 µM;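 active = inhibition above the mean of all tested compounds plus 3 SD, cut at about 24% in these data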;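 note: 0% = enzyme with DMSO and 100% = wells lacking PAFAH1B2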
Target sequence (P68402 whole entry, looked up): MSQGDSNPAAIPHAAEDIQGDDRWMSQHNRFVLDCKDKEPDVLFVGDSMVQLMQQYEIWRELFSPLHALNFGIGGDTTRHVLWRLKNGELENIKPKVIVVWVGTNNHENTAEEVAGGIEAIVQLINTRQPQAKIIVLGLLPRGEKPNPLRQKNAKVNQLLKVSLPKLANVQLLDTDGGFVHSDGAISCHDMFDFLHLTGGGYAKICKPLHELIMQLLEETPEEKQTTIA
PAFAH2 FP inh – PAFAH2 enzyme inhibitors, primary screen, biochemical, fluorescence polarization, human | Platelet-activating factor acetylhydrolase 2, cytoplasmic (Homo sapiens), Q99487 | recombinant PAFAH2, FP-rhodamine activity probe | inhibition, % at 3.39 µM | 340,000 compounds, 0.99% hits;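 active = inhibition above the mean over all tested compounds plus 3 SD, cut at about 30% in these data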;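 note: inhibitors block probe labeling of enzyme so polarization drops; 0% = enzyme with DMSO and 100% = wells lacking PAFAH2 protein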
Fam108B inh – mouse Fam108B serine hydrolase inhibitors, primary screen, counter-screen for RBBP9 inhibitor project, biochemical, fluorescence polarization; recombinant Fam108B, FP-Rh probe fluorescence polarization; inhibition, % at 9.51 µM; 300,000 compounds, 0.33% hits; AID 1947, 2009;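 active = inhibition above the screen mean inhibition plus 3 SD, computed separately per campaign, cut at about 18% in these data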;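 note: inhibitors lower polarization as less probe binds the enzyme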
PME-1 inh – PME-1 inhibitors via competitive probe labeling, primary screen, biochemical, fluorescence polarization, FP-Rh probe, HTS; Protein phosphatase methylesterase 1 (Homo sapiens), Q9Y570; recombinant PME-1; inhibition, % at 5.9 µM; 320,000 compounds, 0.53% hits; AID 2130, 2009;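 active = inhibition above the campaign mean of all compounds plus 3 SD, cut at about 26% in these data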;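 note: competitive labeling of PME-1 active site by serine hydrolase directed probe; 0% = PME-1 with DMSO and 100% = wells lacking PME-1 enzyme; inhibitors block probe labeling so polarization falls and inhibition rises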
Target sequence (Q9Y570 whole entry, looked up): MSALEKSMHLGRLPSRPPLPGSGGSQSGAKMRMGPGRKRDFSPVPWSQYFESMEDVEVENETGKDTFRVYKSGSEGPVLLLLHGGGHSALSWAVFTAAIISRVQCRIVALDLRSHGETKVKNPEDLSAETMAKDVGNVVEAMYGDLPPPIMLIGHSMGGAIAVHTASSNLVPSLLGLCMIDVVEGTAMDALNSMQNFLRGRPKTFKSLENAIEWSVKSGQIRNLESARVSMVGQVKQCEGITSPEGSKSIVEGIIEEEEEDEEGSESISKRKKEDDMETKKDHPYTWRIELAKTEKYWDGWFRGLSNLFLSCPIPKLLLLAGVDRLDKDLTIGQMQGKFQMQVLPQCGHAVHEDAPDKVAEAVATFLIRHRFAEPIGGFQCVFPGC
Fam108b inh conf – mouse Fam108b serine hydrolase inhibitors, confirmation, counter-screen for RBBP9 inhibitor project, biochemical, fluorescence polarization, triplicate | AID 1978, 2009 | inhibition, % at 9.51 µM | shares compounds with Fam108B inh | recombinant Fam108b, FP-Rh probe fluorescence polarization | 930 compounds, 44% hits;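 active = inhibition above a limit from the primary screen, the mean over all compounds plus 3 SD, cut at about 19% in these data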;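 note: 0% = median of active Fam108b wells and 100% = catalytically dead S170A mutant; inhibitors free the probe so polarization falls as inhibition rises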
Fam108b inh – inhibition of mouse Fam108b by HTS hits, late-stage follow-up, biochemical, gel-based ABPP, soluble recombinant form; shares compounds with Fam108B inh; fluorophosphonate probe; inhibition, % at 20 µM; 260 compounds, 44% hits; AID 588649, 2011; in the data active = inhibition above about 40%
Starred values were filed as active, the others as inactive; / = no result shown. Rows were chosen to be rich in hits. Some 2.8% of all compounds tested hit in one or more screens of this group.

SMILES	PAFAH1B3 FP inh	pPAFAH FP inh	PAFAH1B2 FP inh	PAFAH2 FP inh	Fam108B inh	PME-1 inh	Fam108b inh conf	others
O=C(O)Cc1nn(Cc2ccc(Cl)cc2)c(=O)c2ccccc12	7	3	10	-7	2	-7	/
COc1ccccc1NC(=O)Nc1nc(CC(=O)Nc2ccc(F)c(F)c2)cs1	0	-5	-5	-24	20*	-23	-18
O=C(Nc1cc(Sc2nc3ccccc3s2)cc([N+](=O)[O-])c1)c1cccc(F)c1F	-34	23	-13	-20	19*	11	25*
O=C(COC(=O)/C=C/c1ccccc1)NC1CCS(=O)(=O)C1 (configuration not stated)	11	2	-4	6	/	-1	/
COc1ccc(COCC(O)CN2CCN(S(=O)(=O)c3c(F)cccc3F)CC2)cc1OC (configuration not stated)	0	/	-1	0	/	/	/
O=C(O)c1cccc(-n2cccc2/C=C/[N+](=O)[O-])c1	19	29*	6	25	25*	-13	1
CCCOc1ccc(/C(CC)=N/NC(=O)C2(C)CC2(Br)Br)cc1 (configuration not stated)	9	10	2	-5	41*	25	3
CC(C)(C)NC(=O)c1cccc(NC(=O)c2cccc(O)c2)c1	2	3	4	4	0	-5	/
O=C(COC(=O)c1cc[n+]([O-])cc1)Nc1cccc(F)c1	10	2	0	0	/	/	/
O=C1CCCC(O)=C1N=Nc1ccc(C(=O)O)cc1	50*	31*	39*	52*	25*	-18	20*
CCc1cc(C(Cc2ccc3ccccc3n2)=NO)c(O)cc1O	/	/	/	/	/	/	/	Fam108b inh=40*
Oc1ccc(Nc2nc3ccccc3nc2Nc2ccc(O)cc2)cc1	40*	11	27*	-35	45*	33*	15
Cc1ccc(S(=O)(=O)/N=C2\C=C(Nc3cccc(C(=O)O)c3)C(=O)c3ccccc32)c(C)c1	63*	27*	30*	58*	35*	23	49*	Fam108b inh=15
CCC(=O)NC(c1ccccc1Cl)c1c(O)ccc2ccccc12 (configuration not stated)	7	-8	4	10	18*	47*	1
Cc1c(Cc2ccccc2)sc(NC(=O)C(C)(C)C)c1C(N)=O	1	4	1	1	0	6	/
Cn1cccc1C(=O)OCC(=O)c1cc2ccccc2o1	2	23	1	18	-2	-2	/
Cc1ccc(S(=O)(=O)NC(CC(C)C)C(=O)Nc2nccs2)cc1 (configuration not stated)	9	4	15	3	0	2	/
O=[N+]([O-])c1ccc(S(=O)(=O)Nc2ccc(-c3csc(-c4ccccc4)n3)cc2)cc1	/	12	/	/	25*	4	-7
O=C1CCc2cc(NS(=O)(=O)c3ccc([N+](=O)[O-])cc3)cc3c2N1CCC3	1	12	1	1	2	0	/
CC(C)Cn1c(-c2ccc(C#N)cc2)nc2c1c(=O)[nH]c(=O)n2CC(C)C	7	2	2	3	0	7	/
COc1ccc(NC(=O)COC(=O)c2cc(OC)c(OC)c(OC)c2)c([N+](=O)[O-])c1	7	7	5	-1	-5	0	/
CCOc1ccc(-n2cc(-c3ccccc3)c3c(=O)[nH]cnc32)cc1	6	16	2	0	2	8	/
CCCCc1ccc(NC(=S)NCc2cccnc2)cc1	-1	6	4	8	4	1	/
Nc1ccc(O)cc1	/	38*	/	/	64*	50*	7
CCOC(=O)c1ccc(N2CCN(c3ccc(F)cc3)CC2)c(NC(=O)Nc2cccc(OC)c2)c1	-17	29*	-3	-21	36*	17	-7
SMILES	PAFAH1B3 FP inh	pPAFAH FP inh	PAFAH1B2 FP inh	PAFAH2 FP inh	Fam108B inh	PME-1 inh	Fam108b inh conf	others
COCCN(CC1CCCN(C2Cc3ccccc3C2)C1)C(=O)CCSC (configuration not stated)	9	2	-2	18	-1	1	/
[C-]#[N+][C@H](O[C@@H]1O[C@H](CO)[C@@H](O)[C@H](O)[C@H]1O)c1ccccc1	0	7	4	-5	2	5	/
O=C(NN1C(=O)/C(=C\c2ccc(O)c([N+](=O)[O-])c2)SC1=S)c1ccccc1Cl	6	14	1	10	25*	3	20*
CCCCn1c(NC(=O)c2ccccc2Cl)c(C#N)c2nc3ccccc3nc21	60*	27*	36*	37*	38*	27*	54*	Fam108b inh=10
O=C1C=C(N2CCOCC2)c2ccccc2C1=O	77*	9	21	47*	58*	28*	66*	Fam108b inh=20
O=C(c1ccco1)N1CCCC(c2nc(-c3ccc(S(=O)(=O)NCc4ccccc4)cc3)no2)C1 (configuration not stated)	9	6	2	-6	-1	7	/
Cc1cc(=O)n2[nH]c(SCc3c(F)cccc3Cl)nc2n1	-1	-1	6	21	2	-4	/
O=C(c1cccc(Cl)c1)N1CCN(C(=O)c2ccccc2F)CC1	2	-1	3	-9	2	2	/
Nc1c(Cl)cc(-c2[nH]c3cc(C(=O)NCCO)ccc3c(=O)c2O)cc1Cl	36*	19	26*	-27	29*	42*	18
O=C(NCc1ccccc1CN1CCCC1)c1cccc(N2CCCC2=O)c1	3	0	1	-9	/	-3	/
Cc1ccc(NC(=O)COC(=O)Cn2c(C)csc2=O)cc1S(=O)(=O)N1CCOCC1	3	/	0	0	/	/	/
O=C/C=C/c1c(-c2ccccc2)cc2oc3ccccc3cc1-2	7	23	3	17	27*	6	-12
CN(C)C(=O)c1ccc(-c2nnc(OCc3nc4ccccc4n3C)c3ccccc23)cc1	-6	/	1	-4	/	/	/
Cc1ccc(NCC(=O)N/N=C/c2ccncc2)cc1	-3	4	3	2	1	-4	/
COc1cc(/C=N/NC(=O)c2cc3c(ccc4ccccc43)o2)cc(OC)c1O	11	13	8	-9	27*	34*	20*
Cc1ccc(S(=O)(=O)/N=C2\C=C(Nc3cccc(C(=O)O)c3)C(=O)c3ccccc32)cc1	65*	24	36*	51*	50*	25	60*	Fam108b inh=0
Cc1ccc(NS(=O)(=O)c2cc([N+](=O)[O-])ccc2NNC(=S)Nc2cccc(Cl)c2)c(C)c1	-12	22	41*	10	30*	25	18
